{"source": "PubChem BioAssay AID1347417", "about": "(National Center for Advancing Translational Sciences (NCATS), 2020)", "note": "In all, about 120,000 compounds went through this assay and about 5,300 (4.4%) were called active. Roughly 22% stayed inconclusive and do not appear here. Many of the other results were omitted from the sample, so actives are more common in it than they were. Unmarked numbers belong to inactive results. Calls follow the shape of the dose curve; as a rule, active = well fitted inhibition curve with a large enough effect; inconclusive = small, poorly fitted or top-dose-only effect; inactive = no such curve, though single readings can be large or run the other way. Potency is read from the fitted curve at half-maximal effect."}
{"test": "qHTS Primary assay for Inhibitors of Plasmodium falciparum Dd2 growth in vitro; also: nearly all actives have a fitted effect of over 65% in size;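 as to activity, negative = inhibition: plate controls were DMSO vehicle for no effect and reference drug for full effect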", "conditions": "P. falciparum Dd2 growth, SYBR Green, 72 h; series mostly up to 28.9 µM; activity, negative = inhibition: at the top concentration", "method_in_brief": "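Infected erythrocytes (Dd2, 0.3% parasitemia, 2.5% hematocrit final) are added to compound in RPMI-1640/Albumax II medium, grown 72 h at 37C in low oxygen, then lysed with saponin/Triton-X containing SYBR Green and read by fluorescence.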"}
{"smiles": "Cc1cc(N2CCCC(Cn3cc(Cc4ccccc4)nn3)C2)nc(N)n1", "note": "(centres undefined)", "Potency": "12.6 µM (active)"}
{"smiles": "CCOC(=O)c1c(NC(=O)c2ccc(S(=O)(=O)N3CCCC(C)C3)cc2)sc2c1CCN(C(C)C)C2", "note": "(centres undefined)", "Potency": "7.94 µM (active)"}
{"smiles": "COc1cccc(NC(=O)c2c(OC)cc(=O)n3c2CCCC3)c1", "activity, negative = inhibition": "29.4%"}
{"smiles": "O=C(NCc1cccnc1)C1CCN(c2nc(-c3ccccc3)nc3c2CCC3)CC1", "activity, negative = inhibition": "-6.78%"}
{"smiles": "COC[C@H]1CCCN1Cc1nc(C2(O)CCN(CC3CCCCC3)CC2)cs1", "Potency": "10 µM (active)"}
{"smiles": "O=C(C1CCN(c2nc(-c3ccccc3)nc3c2CCC3)CC1)N1CCC[C@H]1CO", "Potency": "8.91 µM (active)"}
{"smiles": "Cc1ccc(Cc2ccccc2C(=O)N2C[C@@H](CN(C)CCO)[C@@H](CO)C2)cc1", "activity, negative = inhibition": "-19.7%"}
{"smiles": "Cc1cc(Nc2cccc(C(F)(F)F)c2)nc2ccc(NC(=O)c3ccc(=O)[nH]c3)cc12", "Potency": "3.98 µM (active)"}
{"smiles": "O=C(Nc1ccc2ncnc(N3CCCCC3)c2c1)c1ccc2c(c1)OCO2", "outcome": "inactive"}
{"smiles": "C[C@H](C(=O)N1Cc2ccccc2CC2(CCN(Cc3ccncc3)CC2)C1)c1ccccc1", "Potency": "11.2 µM (active)"}
{"smiles": "COc1ccc(NC(=O)Cn2c(=O)n(-c3ccccc3)c(=O)c3c2cc(C)n3C)cc1", "activity, negative = inhibition": "64.6%"}
{"smiles": "COc1ccc(-c2noc([C@@H](C)NCc3ccc(F)cc3)c2C(=O)O)cc1", "activity, negative = inhibition": "7.52% [at 44.1 µM]"}
{"smiles": "COc1ccc(-c2cc(-c3ccccc3)nc3c2COc2ccc(Cl)cc2-3)cc1", "outcome": "inactive; activator; fitted 0.4467 uM"}
{"smiles": "CN1C(=O)[C@@H]2C[C@@H](O)CN2C2(CN(Cc3cnc4ccccc4c3)C2)C1=O", "outcome": "inactive"}
{"smiles": "O=C(N[C@@H]1CN(Cc2c(F)cccc2F)C[C@H]1CO)c1ccccc1", "activity, negative = inhibition": "-18.3%"}
{"smiles": "CC(C)(C)OC(=O)N1CCC(c2c(C(=O)Nc3ccc4c(c3)OCO4)cnn2-c2ccccc2)CC1", "Potency": "5.01 µM (active)"}
{"smiles": "Cc1cccc(C(=O)Nc2ccc(-c3nc4ccccc4s3)c(C)c2)c1", "activity, negative = inhibition": "-25.6%"}
{"smiles": "O=C(CN1CCCC1=O)NC1CCCc2nc(-c3ccccc3)ncc21", "note": "(centres undefined)", "activity, negative = inhibition": "-6.14%"}
{"smiles": "CCc1cc(=O)n(CC(=O)Nc2ccccc2F)c(-c2cccc(F)c2)n1", "outcome": "inactive"}
{"smiles": "COc1ccc(S(=O)(=O)N2CCN(c3ccc(F)cc3)CC2)cc1-c1noc(C)n1", "activity, negative = inhibition": "-4.06%"}
{"smiles": "CC(=O)Nc1cccc(-c2nnc3n2CCCC3)c1", "activity, negative = inhibition": "-23.7%"}
{"smiles": "O=C(CN1C(=O)COc2ccc(S(=O)(=O)N3CCOCC3)cc21)N1CCN(c2cccc(Cl)c2)CC1", "activity, negative = inhibition": "-25.6%"}
{"smiles": "COc1ccc(-c2ccc3ncn(Cc4ccccc4)c(=O)c3n2)cc1OC", "outcome": "inactive [at 44.1 µM]"}
{"smiles": "CCOC(=O)N1CCC(N2CCN(c3cc(C(C)C)nc(C)n3)CC2)CC1", "outcome": "inactive"}
{"smiles": "COC[C@@H]1[C@H](NC(=O)C2CCN(C(=O)c3ccncc3)CC2)[C@@H]2CCO[C@H]12", "activity, negative = inhibition": "-6.77%"}
{"smiles": "C[S+](=O)([O-])N1CC2ON=C(C(=O)N3CCCC3)C2C1", "note": "(centres undefined)", "activity, negative = inhibition": "10.8% [at 44.1 µM]"}
{"smiles": "COCc1nc(C2CCCN(C(=O)c3ccccn3)C2)no1", "note": "(centres undefined)", "activity, negative = inhibition": "63.7%"}
{"smiles": "O=C(c1ccc(OC(F)(F)F)cc1)N1CCC(n2cc(-c3nc(C4CC4)no3)nn2)C1", "note": "(centres undefined)", "activity, negative = inhibition": "-8.12%"}
{"smiles": "N#Cc1nc(/C=C/c2ccc(F)cc2)oc1NCc1ccc(F)cc1", "activity, negative = inhibition": "-2.83%"}
{"smiles": "CN1CCCN(C(=O)c2ccccc2OC(F)(F)F)c2ccccc21", "activity, negative = inhibition": "-8.3%"}
{"smiles": "CCc1nc2ccc(C(=O)N3CCN(c4cccc(Cl)c4)CC3)cc2nc1CC", "activity, negative = inhibition": "-17.5%"}
{"smiles": "CN1c2cc(C(=O)NCc3ccccc3Br)ccc2C(=O)N2CCCCC21", "note": "(centres undefined)", "Potency": "7.08 µM (active)"}
{"smiles": "COCCNC(=O)c1ccc2c(c1)N=C(C)c1cc(C)ccc1S2", "outcome": "inactive"}
{"smiles": "O=C(O)c1ccnc(-c2ccnc(NCCN3CCCCC3CO)n2)c1", "note": "(centres undefined)", "activity, negative = inhibition": "23.5%"}
{"smiles": "O=C(Nc1ccccc1)N1CCc2nc(-c3ccccc3)nc(-c3ccc(Cl)cc3)c2C1", "Potency": "10 µM (active)"}
{"smiles": "COc1ccc(-c2cc([C@H]3CN4CC[C@H]3C[C@@H]4CNC(=O)C3CC3)n(C)n2)cc1OC", "activity, negative = inhibition": "-12% [at 44.1 µM]"}
{"smiles": "CCOC(=O)c1ccc(NC(=O)Cn2ccn3nc(-c4ccccc4)c(CO)c3c2=O)cc1", "activity, negative = inhibition": "-13.6%"}
{"smiles": "O=C1CN(Cc2cc3cc4c(cc3[nH]c2=O)OCO4)CCCN1", "activity, negative = inhibition": "-6.4%"}
{"smiles": "CCCCNC(=O)C1CCCN(c2nnc(C)c3c(C)n(-c4ccc(Cl)cc4)nc23)C1", "note": "(centres undefined)", "activity, negative = inhibition": "-16%"}
{"smiles": "O=C(Nc1ccc(F)cc1F)c1ccc2c(c1)n(Cc1cccc(F)c1)c(=O)c1ccnn12", "activity, negative = inhibition": "-5.91%"}
{"smiles": "CCC(CC)NC(=O)C1Cn2cccc2C(=O)N1", "note": "(centres undefined)", "outcome": "inactive"}
{"smiles": "O=C(NCCc1ccccn1)C1CCCN(c2nc(-c3ccccc3)nc3c2CCC3)C1", "note": "(centres undefined)", "activity, negative = inhibition": "-1.6%"}
{"smiles": "CC(C)(C)c1ccnc(N[C@H]2CO[C@H]3[C@@H]2OC[C@H]3OC(=O)Nc2cccc(C(F)(F)F)c2)n1", "activity, negative = inhibition": "-5.75%"}
{"smiles": "COc1ccc(-c2noc(-c3cccn3CC(=O)Nc3cc(Cl)ccc3OC)n2)cc1F", "Potency": "3.98 µM (active)"}
{"smiles": "Clc1ccc(CN2CCC3(CC2)CC(c2ccccc2)=NO3)cc1", "activity, negative = inhibition": "-16.7%"}
{"smiles": "CCC(C)NC(=O)Cc1csc2nc(C)c(-c3cc(C)n(-c4ccc(C(C)C)cc4)n3)c(=O)n12", "note": "(centres undefined)", "outcome": "inactive"}
{"smiles": "CCOc1ccccc1NC(=O)N1c2ccccc2CC1c1nc(C(C)C)no1", "note": "(centres undefined)", "activity, negative = inhibition": "-4.28% [at 5.79 µM]"}
{"smiles": "COc1cccc(C(=O)N2CCC(N3C[C@H](O)C[C@H]3C(=O)N3CCC(N4CCCCC4)CC3)CC2)c1", "outcome": "inactive"}
{"smiles": "O=C(NCc1cnn(Cc2ccccc2)c1)c1ccc2oc(-c3cccc(F)c3)nc2c1", "activity, negative = inhibition": "-17.9%"}
{"smiles": "COc1cccc(-c2nc(N3CCOCC3)cc3c2CN(CC2CC2)C3=O)c1", "Potency": "11.2 µM (active)"}
{"smiles": "Cc1ccc(CSc2oc(-c3cccs3)nc2S(=O)(=O)c2ccc(C)cc2)cc1", "activity, negative = inhibition": "8.49%"}
{"smiles": "CCOC(=O)c1c(NC(=O)c2ccc(S(=O)(=O)N(CC)CC)cc2)sc2c1CCCCC2", "activity, negative = inhibition": "-18.8%"}
{"smiles": "O=C(CC1COCCN1)NCCc1nc(-c2ccccn2)no1", "note": "(centres undefined)", "activity, negative = inhibition": "2.23%"}
{"smiles": "O=C(Nc1ccc(Cl)cc1)c1nc2c(o1)CCN(Cc1ccsc1)CC2", "outcome": "inactive"}
{"smiles": "CO[C@H]1[C@H](NC(=O)c2cnc3ccccc3c2)c2ccccc2C12CCNCC2", "activity, negative = inhibition": "-5.04%"}
{"smiles": "Cc1nc(-c2ccc(C(F)(F)F)cc2)cc([C@H]2CN3CC[C@H]2C[C@@H]3CNC(=O)C2CCC2)n1", "activity, negative = inhibition": "-20.9%"}
{"smiles": "CCOC(=O)C1=CN(CC(=O)Nc2cccc(C(C)C)c2)S(=O)(=O)N=C1C", "activity, negative = inhibition": "-4.4%"}
{"smiles": "Cc1ccc(NC(=O)c2cc3n(n2)CC(c2ccc4c(c2)OCO4)OC3)cc1C", "note": "(centres undefined)", "activity, negative = inhibition": "-22.5%"}
{"smiles": "CC[C@H]1CN(C(=O)Nc2ccccc2)CC[C@H]1CC(=O)Nc1ccccc1", "outcome": "inactive [at 44.1 µM]"}
